# Measured values as given in PubChem BioAssay (EPA / NIEHS).
# Activity calls are given as the source filed them. Rule for the calls: active = hit-call score of the fitted dose curve at least 0.9, where 1 is the maximum; inactive = score below 0.9.
# How the values were obtained:
# [1] = read-out: Matrix Metallopeptidase 1 (MMP1), MMP1 (gene 4312); assay: BSK_BE3C_MMP1: BioMAP Diversity Plus: BE3C Assay for Matrix Metallopeptidase 1 (MMP1) Biomarker Activity (AID 2283024); settings: primary human bronchial epithelial cells; actives raise or lower the signal
# Method in brief: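 In this multiplexed primary-cell system, human bronchial epithelium received chemicals for 24 h before an ELISA for MMP1. Values reflect bidirectional fits normalised to the DMSO baseline.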
# [2] = BSK_3C_Vis: BioMAP Diversity Plus: 3C Assay for Morphology Visualization (AID 2283025); settings: primary human endothelial cells (HUVEC);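 note: fitted both ways so gain or loss versus DMSO counts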
# Method in brief: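 Light-microscopy morphology readout, 24 h exposure, human primary umbilical vein endothelium; analysed relative to DMSO with bidirectional fitting.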
# [3] = read-out: Pselectin, SELP (gene 6403); assay: BSK_4H_Pselectin: BioMAP Diversity Plus: 4H Assay for Pselectin Biomarker Activity (AID 2283026); settings: primary human endothelial cells (HUVEC); actives raise or lower the signal
# Method in brief: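 Bidirectional fits against DMSO gave the endpoint. Cells: primary human umbilical vein endothelium, chemical-treated for 24 h before ELISA detection of P-selectin.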
# [4] = BSK_4H_SRB: Viability Assessment in the BioMAP Diversity Plus: 4H Assay (AID 2283027); settings: primary human endothelial cells (HUVEC);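 note: cells exposed to compound for 24 h before staining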;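 for AC50: curves fitted both ways versus DMSO so AC50 may be loss or gain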
# Method in brief: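 Cytotoxicity readout: sulforhodamine B (0.1%) staining of total protein after 10% TCA fixation, measured at 560 nm in human umbilical vein endothelium at 24 h. DMSO set the baseline; fitting was bidirectional.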
# [5] = BSK_BE3C_SRB: Viability Assessment in the BioMAP Diversity Plus: BE3C Assay (AID 2283028); settings: primary human bronchial epithelial cells;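 for AC50: fitted both ways so AC50 may mark signal gain or loss versus DMSO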
# Method in brief: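 Cytotoxicity read-out: SRB (0.1%) staining of TCA-fixed (10%) human lung bronchial epithelial cells, absorbance 560 nm, 24 h post-dosing. Curves fitted both directions relative to DMSO.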
# [6] = read-out: Thrombomodulin, THBD (gene 7056); assay: BSK_3C_Thrombomodulin: BioMAP Diversity Plus: 3C Assay for Thrombomodulin Biomarker Activity (AID 2283029); settings: primary human endothelial cells (HUVEC); actives raise or lower the signal
# Method in brief: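 In a multiplexed primary-cell system, human umbilical vein endothelium received chemical and was assayed 24 h later for thrombomodulin by ELISA. Parallel cultures were SRB-stained (0.1% SRB after 10% TCA fixation, read at 560 nm) to flag cytotoxicity.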
# [7] = read-out: Urokinase-type plasminogen activator receptor (uPAR), PLAUR (gene 5329); assay: BSK_4H_uPAR: BioMAP Diversity Plus: 4H Assay for Urokinase-type plasminogen activator receptor (uPAR) Biomarker Activity (AID 2283030); settings: primary human endothelial cells (HUVEC); actives raise or lower the signal
# Method in brief: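 uPAR level read by ELISA on HUVEC cultures (BioMAP 4H) 24 h post-dosing, analyzed for gain or loss relative to DMSO. Parallel SRB staining assessed overt cytotoxicity.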
# [8] = read-out: Vascular endothelial growth factor receptor 2 (Homo sapiens) (UniProt P35968); assay: BSK_4H_VEGFRII: BioMAP Diversity Plus: 4H Assay for Vascular endothelial growth factor receptor 2 (VEGFR2) Biomarker Activity (AID 2283031); settings: primary human endothelial cells (HUVEC); actives raise or lower the signal;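 for AC50: cell-surface VEGFR2 protein level quantified by ELISA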
# Method in brief: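 Measured by ELISA after 24 h of compound treatment: VEGFR2 on primary human umbilical vein endothelial cells, fitted in both directions relative to DMSO. Parallel cultures received SRB staining (560 nm) for overt cytotoxicity.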
# [9] = read-out: Human Leukocyte Antigen - DR isotype (HLADR), HLA-DRA (gene 3122); assay: BSK_BE3C_HLADR: BioMAP Diversity Plus: BE3C Assay for Human Leukocyte Antigen - DR isotype (HLADR) Biomarker Activity (AID 2283032); settings: primary human bronchial epithelial cells; actives raise or lower the signal
# Method in brief: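 BioMAP BE3C format: human bronchial epithelium, 24 h compound treatment, ELISA detection of HLA-DR, with bidirectional analysis relative to DMSO.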
# [10] = read-out: Vascular cell adhesion molecule 1 (VCAM1), VCAM1 (gene 7412); assay: BSK_4H_VCAM1: BioMAP Diversity Plus: 4H Assay for Vascular cell adhesion molecule 1 (VCAM1) Biomarker Activity (AID 2283033); settings: primary human endothelial cells (HUVEC); actives raise or lower the signal;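 for outcome: cell-surface VCAM-1 protein measured by ELISA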
# Method in brief: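 In this human endothelial (HUVEC) system, biomarker ELISA was run 24 h after compound addition, and total protein in parallel wells was assessed by SRB at 560 nm; DMSO served as negative control.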
# [11] = read-out: Interferon-gamma inducible Protein 10 (IP10), CXCL10 (gene 3627); assay: BSK_BE3C_IP10: BioMAP Diversity Plus: BE3C Assay for Interferon-gamma inducible Protein 10 (IP10) Biomarker Activity (AID 2283034); settings: primary human bronchial epithelial cells; actives raise or lower the signal
# Method in brief: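 BE3C cells (human bronchial epithelial, primary); 24 h exposure; ELISA for IP-10; DMSO-referenced bidirectional fit.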
# [12] = read-out: Monokine induced gamma interferon (MIG), CXCL9 (gene 4283); assay: BSK_BE3C_MIG: BioMAP Diversity Plus: BE3C Assay for Monokine induced gamma interferon (MIG) Biomarker Activity (AID 2283035); settings: primary human bronchial epithelial cells; actives raise or lower the signal;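 for outcome: MIG protein measured by ELISA in BE3C cultures after 24 h of dosing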
# Method in brief: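 hu bronchial epithelial 1° cells, 24 h cpd; MIG by ELISA; bidirectional fit, DMSO = baseline.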
# [13] = read-out: Plasminogen activator inhibitor-1 (PAI1), SERPINE1 (gene 5054); assay: BSK_BE3C_PAI1: BioMAP Diversity Plus: BE3C Assay for Plasminogen activator inhibitor-1 (PAI1) Biomarker Activity (AID 2283037); settings: primary human bronchial epithelial cells; actives raise or lower the signal
# Method in brief: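 In this multiplexed primary-cell system, bronchial epithelial cells receive test chemical and are sampled at 24 h. PAI-1 is read by ELISA, with DMSO serving as negative control for bidirectional fitting.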
# [14] = read-out: urokinase plasminogen activator (uPA), PLAU (gene 5328); assay: BSK_BE3C_uPA: BioMAP Diversity Plus: BE3C Assay for urokinase plasminogen activator (uPA) Biomarker Activity (AID 2283038); settings: primary human bronchial epithelial cells; actives raise or lower the signal;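 for outcome: uPA protein level quantified by ELISA in cell cultures; uPA read one day after compound addition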
# Method in brief: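 ELISA for uPA on human primary bronchial epithelial cultures 24 h post-treatment, gain or loss against DMSO. Parallel SRB staining (0.1% after 10% TCA fixation, 560 nm) assessed overt cytotoxicity.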
# [15] = read-out: Urokinase-type plasminogen activator receptor (uPAR), PLAUR (gene 5329); assay: BSK_BE3C_uPAR: BioMAP Diversity Plus: BE3C Assay for Urokinase-type plasminogen activator receptor (uPAR) Biomarker Activity (AID 2283039); settings: primary human bronchial epithelial cells; actives raise or lower the signal;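 for outcome: uPAR protein level measured by ELISA on the cells; cells exposed to compound for one day before measurement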
# Method in brief: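 Chemically treated human bronchial epithelial cells (lung primary) are assayed for uPAR by ELISA after 24 h, with data fitted in both directions using DMSO as negative control.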
# [16] = read-out: Interleukin-6 (IL6), IL6 (gene 3569); assay: BSK_CASM3C_IL6: BioMAP Diversity Plus: CASM3C Assay for Interleukin-6 (IL6) Biomarker Activity for (AID 2283040); settings: primary human coronary artery smooth muscle cells; actives raise or lower the signal
# [17] = read-out: Tissue plasminogen activator (tPA), PLAT (gene 5327); assay: BSK_BE3C_tPA: BioMAP Diversity Plus: BE3C Assay for Tissue plasminogen activator (tPA) Biomarker Activity (AID 2283041); settings: primary human bronchial epithelial cells; actives raise or lower the signal;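 for outcome: tPA level quantified by ELISA one day after compound addition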
# Method in brief: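 Using human lung primary bronchial epithelial cells, tPA was measured by ELISA 24 h after dosing; data fitted relative to DMSO.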
# [18] = read-out: Interleukin-8 (IL8), CXCL8 (gene 3576); assay: BSK_CASM3C_IL8: BioMAP Diversity Plus: CASM3C Assay for Interleukin-8 (IL8) Biomarker Activity (AID 2283042); settings: primary human coronary artery smooth muscle cells; actives raise or lower the signal;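 note: IL-8 protein level quantified by ELISA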
# [19] = read-out: Human Leukocyte Antigen - DR isotype (HLADR), HLA-DRA (gene 3122); assay: BSK_CASM3C_HLADR: BioMAP Diversity Plus: CASM3C Assay for Human Leukocyte Antigen - DR isotype (HLADR) Biomarker Activity (AID 2283043); settings: primary human coronary artery smooth muscle cells; actives raise or lower the signal;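 note: cell-surface HLA-DR protein level quantified by ELISA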
# [20] = read-out: Transforming growth factor beta 1 (TGFb1), TGFB1 (gene 7040); assay: BSK_BE3C_TGFb1: BioMAP Diversity Plus: BE3C Assay for Transforming growth factor beta 1 (TGFb1) Biomarker Activity (AID 2283036;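 for outcome: TGF-b1 protein level measured by ELISA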); settings: primary human bronchial epithelial cells; actives raise or lower the signal
# Method in brief: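 TGF-b1 measured via ELISA, 24 h after chemical dosing of human bronchial epithelial cells (BE3C). Overt cytotoxicity assessed in parallel by SRB (0.1%, TCA-fixed, 560 nm); analysis bidirectional relative to DMSO.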
smiles,measurement,setting,value
OCCOCCO,outcome,[1],inactive
same,outcome,[2],inactive
same,outcome,[3],inactive
same,outcome,[4],inactive
same,outcome,[5],inactive
same,outcome,[6],inactive
same,outcome,[7],inactive
same,outcome,[8],inactive
same,outcome,[9],inactive
same,outcome,[10],inactive
same,outcome,[11],inactive
same,outcome,[12],inactive
same,outcome,[13],inactive
same,outcome,[14],inactive
same,outcome,[15],inactive
same,outcome,[16],inactive
same,outcome,[17],inactive
same,outcome,[18],inactive
same,outcome,[19],inactive
COc1cc(C=O)cc2c1[C@H](COC(N)=O)[C@]1(OC(C)=O)ON2C[C@H]2[C@@H]1N2C(C)=O,AC50,[1],3.3 µM (active)
same,AC50,[3],3.37 µM (active)
same,AC50,[4],3.17 µM (active)
same,AC50,[5],6.31 µM (active)
same,outcome,[6],inactive
same,AC50,[7],1.14 µM (active)
same,AC50,[8],4.42 µM (active)
same,AC50,[9],1.74 µM (active)
same,AC50,[10],13.4 µM (active)
same,AC50,[11],2.72 µM (active)
same,AC50,[12],9.98 µM (active)
same,AC50,[20],4.63 µM (active)
same,AC50,[13],1.99 µM (active)
same,AC50,[14],7.92 µM (active)
same,AC50,[15],6.18 µM (active)
same,AC50,[16],6.63 µM (active)
same,AC50,[17],2.11 µM (active)
same,AC50,[18],3.6 µM (active)
same,AC50,[19],1.18 µM (active)
Cc1ccc(N)cc1,outcome,[1],inactive
same,outcome,[3],inactive
same,outcome,[4],inactive
same,outcome,[5],inactive
same,outcome,[6],inactive
same,outcome,[7],inactive
same,outcome,[8],inactive
same,outcome,[9],inactive
same,outcome,[10],inactive
same,outcome,[11],inactive
same,outcome,[12],inactive
same,outcome,[20],inactive
same,outcome,[13],inactive
same,outcome,[14],inactive
same,outcome,[15],inactive
same,outcome,[16],inactive
same,outcome,[17],inactive
same,outcome,[18],inactive
same,outcome,[19],inactive
COP(=S)(OC)SCN1C(=O)c2ccccc2C1=O,outcome,[1],inactive
same,outcome,[2],inactive
same,outcome,[3],inactive
same,outcome,[4],inactive
same,outcome,[5],inactive
same,outcome,[6],inactive
same,outcome,[7],inactive
same,outcome,[8],inactive
same,outcome,[9],inactive
same,outcome,[10],inactive
same,outcome,[11],inactive
same,outcome,[12],inactive
same,outcome,[13],inactive
same,outcome,[14],inactive
same,outcome,[15],inactive
same,outcome,[16],inactive
same,outcome,[17],inactive
same,outcome,[18],inactive
same,outcome,[19],inactive
Clc1ccc(C(c2ccc(Cl)cc2)C(Cl)Cl)cc1,AC50,[1],13.7 µM (active)
same,AC50,[3],15.1 µM (active)
same,AC50,[4],29.3 µM (active)
same,outcome,[5],inactive
same,outcome,[6],inactive
same,AC50,[7],31.4 µM (active)
same,AC50,[8],26.1 µM (active)
same,AC50,[9],30.5 µM (active)
same,AC50,[10],25 µM (active)
same,AC50,[11],32.2 µM (active)
same,outcome,[12],inactive
same,AC50,[20],34.6 µM (active)
same,AC50,[13],34.4 µM (active)
same,outcome,[14],inactive
same,outcome,[15],inactive
same,outcome,[16],inactive
same,outcome,[17],inactive
same,outcome,[18],inactive
same,AC50,[19],25.2 µM (active)
OCCCBr,outcome,[1],inactive
same,outcome,[3],inactive
same,outcome,[4],inactive
same,outcome,[5],inactive
same,outcome,[6],inactive
same,outcome,[7],inactive
same,outcome,[8],inactive
same,outcome,[9],inactive
same,outcome,[10],inactive
same,outcome,[11],inactive
same,outcome,[12],inactive
same,outcome,[20],inactive
same,outcome,[13],inactive
same,outcome,[14],inactive
same,outcome,[15],inactive
same,outcome,[16],inactive
same,outcome,[17],inactive
same,outcome,[18],inactive
same,outcome,[19],inactive
CN(C)c1ccccc1,outcome,[1],inactive
same,outcome,[2],inactive
same,outcome,[3],inactive
same,outcome,[4],inactive
same,outcome,[5],inactive
same,outcome,[6],inactive
same,outcome,[7],inactive
same,outcome,[8],inactive
same,outcome,[9],inactive
same,outcome,[10],inactive
same,outcome,[11],inactive
same,outcome,[12],inactive
same,outcome,[13],inactive
same,outcome,[14],inactive
same,outcome,[15],inactive
same,outcome,[16],inactive
same,outcome,[17],inactive
same,outcome,[18],inactive
same,outcome,[19],inactive
